{
  "source": "the supplement of paper PMC9588786",
  "note": "± gives the standard deviation of the averaged measurements.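 Also: viability read as CCK-8 absorbance at 450 nm in cells co-exposed to the GPX4 inhibitor RSL3, relative to a 0.01% DMSO vehicle control.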",
  "data": [
    {"system": "HT-1080", "assay": "relative cell viability with RSL3 co-treatment (fraction of control); higher = stronger protection from RSL3-induced ferroptosis (higher viability)", "conditions": "10 µM", "values": [
      {"smiles": "O=C(O)[C@]1(Cc2cccc(Nc3nccs3)n2)CC[C@@H](Oc2cccc(Cl)c2F)CC1", "relative cell viability": "1.02 ± 0.14"},
      {"smiles": "Cn1cc(-c2ccc3nnc(C(F)(F)c4ccc5ncccc5c4)n3n2)cn1", "relative cell viability": "0.743 ± 0.04"},
      {"smiles": "COc1cccc2cc(-c3nc([C@H]4CC[C@H](C(=O)O)CC4)n4ncnc(N)c34)[nH]c12", "relative cell viability": "0.7 ± 0.07"},
      {"smiles": "COC(=O)Nc1ccc(-c2nc(N3CCOCC3)c3cnn(C4CCN(C(=O)OC)CC4)c3n2)cc1", "relative cell viability": "0.547 ± 0.18"},
      {"smiles": "CN1CCN(c2ccc3nc(-c4c(N)c5c(F)cccc5[nH]c4=O)[nH]c3c2)CC1", "note": "[Dovitinib (TKI-258) Dilactic Acid]", "relative cell viability": "0.563 ± 0.25"},
      {"smiles": "CCN(CC)CCNC(=O)c1c(C)[nH]c(/C=C2\\C(=O)Nc3ccc(F)cc32)c1C", "note": "[Sunitinib Malate]", "relative cell viability": "0.543 ± 0.099"},
      {"smiles": "CCN1CCN(Cc2ccc(C(=O)Nc3ccc(C)c(Oc4ccc5c(c4)CC(=O)N5)c3)cc2C(F)(F)F)CC1", "relative cell viability": "0.46 ± 0.046"},
      {"smiles": "COc1cc2ncnc(Nc3ccc(F)c(Cl)c3)c2cc1NC(=O)/C=C/CN1CCCCC1", "relative cell viability": "0.61 ± 0.046"},
      {"smiles": "NC1(Cc2ccc(Cl)cc2)CCN(c2ncnc3[nH]ccc23)CC1", "relative cell viability": "0.473 ± 0.25"},
      {"smiles": "CCn1c2ccccc2c2cc(Nc3ccnc(NCCCN4CCOCC4)n3)ccc21", "relative cell viability": "0.64 ± 0.089"},
      {"smiles": "O=C(NC[C@H](O)CO)c1ccncc1Nc1ccc(I)cc1F", "relative cell viability": "0.803 ± 0.076"},
      {"smiles": "COc1ccc(-c2ccc3c(N4CCOC[C@@H]4C)nc(N4CCOC[C@@H]4C)nc3n2)cc1CO", "relative cell viability": "0.893 ± 0.13"},
      {"smiles": "O=c1c(O)c(-c2ccc(O)c(O)c2)oc2cc(O)cc(O)c12", "note": "[Quercetin]", "relative cell viability": "0.703 ± 0.074"},
      {"smiles": "Cc1cc2c(F)c(Oc3ncnn4cc(OC[C@@H](C)OC(=O)[C@H](C)N)c(C)c34)ccc2[nH]1", "relative cell viability": "0.653 ± 0.095"}
    ]}
  ]
}
